Laboratory results from ChEMBL document CHEMBL4513216, “Probing the Open Global Health Chemical Diversity Library for Multistage-Active Starting Points for Next-Generation Antimalarials” (ACS Infect Dis, 2020).
Hit rate of the full screen: of about 69,000 compounds, about 8,600 (12%) showed an effect of 50% or more. The sample holds strong results, similar compounds and a random draw of the others, so the mix is not that of the screen.

tested on: Plasmodium berghei; experiment: Screen against P. berghei liver stage (PbLuc), transformed with Luciferase, at 10uM; assay type: functional, HepG2; settings: tested at 10 uM

SMILES | INHIBITION [%]
Cc1ccc(OC2(C(=O)NC(C)Cc3ccncc3)CCNCC2)cc1 (stereo unspecified) | 26.7
COC(=O)c1cccn1C1CCN(Cc2ccccc2)CC1 | 56.1
Cn1ccc(-c2cc(C(=O)N3CCC(O)CC3)c3ccccn23)n1 | 42.1
CN1CCCC1c1nccnc1-c1ccc(C(=O)O)cc1 (stereo unspecified) | -14.2
CC(=O)N1CCc2c(nc(N(C)C)nc2NCCc2cccs2)C1 | 63.8
Cc1cc(C)nc(C2CCN(C3CCCCC3)C2)n1 (stereo unspecified) | -36.4
Cc1nc(C)c(CNCC2CCCn3ccnc32)s1 (stereo unspecified) | 28.7
O=C(NC[C@H]1OC[C@@H](NC2CCNCC2)[C@@H]1O)C1CCCC1 | 24.5
COc1cc(NC(=O)CCn2nc(-c3cccs3)oc2=O)cc(OC)c1 | -7.81
CCS(=O)(=O)N1CCC(n2nc(-c3cc(C)oc3C)ccc2=O)CC1 | 21.1
CC(C)c1noc(CCCC(=O)N2CCN(Cc3cccnc3)CC2)n1 | -40.2
Cc1nn(C)c(C)c1CNC(=O)CCn1ncc2c(Cl)cccc21 | 49.9
c1ccc(NCc2cn3c(n2)CNCC3)nc1 | 42.6
CC(C)CN1CCC2(C=C(C(=O)N(C)C)c3ccccc32)CC1 | 30.3
CN(Cc1ccncc1)C1COC2(CCN(Cc3ccsc3)CC2)C1 (stereo unspecified) | 49.7
COCCN(Cc1ccccn1)C(=O)CC1OCCc2ccccc21 (stereo unspecified) | 10.9
CCNc1cc2c(nn1)CCN(C(=O)c1c(C)noc1C)C2 | 14.1
O=c1oc(-c2ccc(F)cc2)nn1CC1CCOC1 (stereo unspecified) | 62.3
COc1ccc(OCC(C)NS(C)(=O)=O)cc1 (stereo unspecified) | 0.472
Cc1nc(CN2CCN3C[C@H](Oc4cncnc4)C[C@H]3C2)cs1 | 88.3
Cc1nc(C)c(CC(=O)Nc2nnc(C3CC3)s2)c(=O)[nH]1 | -0.18
Cn1nnnc1SC1CCCN(c2cccc(F)c2)C1=O (stereo unspecified) | -12.4
CCOC(C)C(=O)N(C)C1CCN(c2ccc(OC)cc2)CC1 (stereo unspecified) | 33.4

SMILES | INHIBITION [%]
Cc1nccn1-c1ccc(CNS(=O)(=O)N2CCC(C)CC2)cn1 | 76
CNC(=O)[C@@]12CCO[C@@H]1CCN(S(=O)(=O)c1cc(C)cc(C)c1)C2 | 54.4
Cc1nn(C)c2cn(C(C)C(=O)NCc3ccc(F)cc3)nc12 (stereo unspecified) | 19.3
Cc1ncsc1CN1C[C@H](NC(=O)C2CCOCC2)[C@@H](C(C)C)C1 | 75.4
CN1CCC2(CC1)Cc1ccccc1CN(C(=O)CN)C2 | 29.2
c1cnc(N2CCO[C@H]3[C@H](OCc4cccnc4)CC[C@@H]32)nc1 | 21.5
NC(=O)c1c(SCCN2CCOCC2)sc2c(O)cc(=O)[nH]c12 | 20
CC(NCC(=O)Nc1ccc(N2CCCCCC2)cc1)c1cccs1 (stereo unspecified) | 64.9
CCC1(CO)CCCN(C(=O)c2cc(COc3cccc(F)c3)[nH]n2)C1 (stereo unspecified) | 20.9
O=C(N[C@@H]1C[C@@H]2CC[C@H]1C2)C1(Oc2ccc(Cl)cc2)CCNCC1 | 9.72
Cc1ccc(N(C)C2CCN(C(=O)c3n[nH]c4c3CCC4)CC2)nn1 | -20.3
Cc1nnc(C2CCN(c3ccccc3)CC2)o1 | 16.5
N#Cc1ccccc1C(=O)NCCC1CN(Cc2ccco2)CCO1 (stereo unspecified) | 23.3
O=C(c1ccc[nH]1)N1CCc2nnc(Cn3cccn3)n2CC1 | 43.4
O=C(NCC1CC1)[C@@H]1CC[C@@H]2[C@@H](CCN2Cc2ccc(F)c(F)c2)O1 | 32.2
CO[C@@H]1CCN(C2CCOCC2)C[C@@H]1Cc1ccccc1 | -84.9
COC1COC2(CCN(c3ccc(C#N)cc3)CC2)C1 (stereo unspecified) | -36.5
CCSCCn1cc(-c2nccs2)nn1 | -17.5
O=C(c1ccc(Cl)cc1)N1CCn2c(nn(-c3cccc(Cl)c3)c2=O)C1 | 54
CCCc1nc(N2CCCN(c3ncccn3)CC2)c2cnn(C)c2n1 | 30.9
CN1CCCCC1c1ncc2c(n1)CCN(Cc1ccccc1Cl)C2 (stereo unspecified) | 51.7
CC(=O)N1CCN([C@@H]2CC[C@@H](NC(=O)c3cc(C)cs3)[C@H]2O)CC1 | 33.7
CN(Cc1ccco1)C(=O)NC1CCCN(c2ncccn2)C1 (stereo unspecified) | 4.865

SMILES | INHIBITION [%]
CCc1nc(C2CCCN(C(=O)c3cccnc3O)C2)no1 (stereo unspecified) | 9.14
O=S(=O)(NCCCn1cncn1)c1ccc2c(c1)CCC2 | -58.1
CC(NC(=O)NCCCN(C)S(C)(=O)=O)c1ccc(C#N)cc1 (stereo unspecified) | 44.1
CC(NC(=O)NCCCN(C)S(C)(=O)=O)c1ccc(F)cc1 (stereo unspecified) | 58.5
COc1ccc(C[C@H]2CN(C(=O)c3ccn(C)n3)CC[C@H]2OC)cc1 | -7.28
CC(C)n1cnc2c1C(C(=O)NCCC#N)N(Cc1ccccc1)CC2 (stereo unspecified) | 15.1
COc1ccc(CNC2CCN(CCc3ccncc3)CC2)cc1O | -4.86
O=C(c1cc2c(s1)CCC2)N1CCCC1c1noc(C2CC2)n1 (stereo unspecified) | -56.7
CO[C@H]1CN(C(=O)c2ccccn2)[C@@H]2CCCO[C@H]12 | 36.4
Cc1nnc([C@]23COC[C@H]2CN(Cc2cnn(C)c2)C3)o1 | 23.1
CCCn1c(C)c(CC(=O)NCCNC(C)=O)c2c1CC(C)(C)CC2=O | -4.52
O=C(NCC1CC1)c1ccc(NC(=O)c2ccco2)cc1 | -64.3
COCCNC(=O)C1CC(=O)N(c2n[nH]c3cccc(F)c23)C1 (stereo unspecified) | -23.7
CCC(CO)N(Cc1ccccn1)Cc1ccc(-c2ccn[nH]2)s1 (stereo unspecified) | 47.2
CCC(C)(C)n1nnnc1C(c1cccs1)N1CCc2ccccc2C1 (stereo unspecified) | 51.4
COc1cn(CC(N)=O)c(CSc2nccc(C)n2)cc1=O | 64.3
CCc1c(C)nc2cc(C3CCN(Cc4cccnc4)C3)nn2c1O (stereo unspecified) | -33.4
Cc1ccc(CN(CCCn2ccnc2)Cc2c(F)cccc2F)s1 | 94.1
CCOc1ccc(CN(CCC#N)CCN2CCOCC2)cc1OC | 55.4
COc1ccc2c3c1CN(S(C)(=O)=O)CC3=CC(C)(C)CO2 | 29.8
CN(Cc1ccccc1)C(=O)Cn1nc(N2CCOCC2)ccc1=O | -28.7
CN1CCC2(CCCN(C(=O)c3cncn3C)C2)CC1 | 29
CC(=O)c1ccc(CN2CC(Oc3ccccc3C)C2)cc1 | 52

SMILES | INHIBITION [%]
CCn1cc(-n2cc3nc(N4CCC(C)CC4)[nH]cc-3c2=O)cn1 | -85.9
Cc1ncsc1CN1CC[C@H]2OCC[C@@]2(C(=O)NCC2CC2)C1 | 53.4
COCC(NC1CCN(CC(C)C)CC1)c1ccnn1C (stereo unspecified) | -1.49
CNC(=O)c1ccc(OC)c(NCc2ncc(-c3cccs3)o2)c1 | 61.1
CCOc1ccc(NC(=O)N(CCC#N)Cc2ccccn2)cc1F | -1.95
CS(=O)(=O)N1C[C@@H]2CCN(C(=O)c3cscn3)[C@@H]2C1 | 31.5
O=c1cc(CNS(=O)(=O)C2CC2)nc2n1CCCN(CC1CC1)C2 | 33.1
CO[C@@]1(C)C[C@@H](O)C12CCN(C(=O)CCn1c(C)cccc1=O)CC2 | 46.4
O=c1c2c[nH]c(N3CCC(O)CC3)nc-2cn1Cc1cccc(F)c1 | 11.8
CCCn1nccc1NC(=O)CN1CCCC1Cn1cccn1 (stereo unspecified) | 12.3
Cc1noc(-c2ccnc(N3CCC(CN4CCOCC4)CC3)c2)n1 | 69.4
Cc1cc(C)n(CC(C)NCc2nc(-c3cccnc3)no2)n1 (stereo unspecified) | 45.9
Cc1cc(O)n(-c2ccc3nnc(C)n3n2)n1 | 6.83
CC(=O)N1CCCC1c1cccc(Cc2ccccc2F)n1 (stereo unspecified) | 14.8
Cc1cc(N(C)C)nc(C2COCCN2Cc2cscn2)n1 (stereo unspecified) | 45.9
C/C=C(\C)CN1C[C@H](c2cccc(OC)c2)[C@@H](N)C1 | -0.273
CN(C)C(=O)C1CCC2(CCN(C(=O)Nc3ccc(F)cc3)CC2)O1 (stereo unspecified) | 31.2
CC(NC1CCN(CCc2ccncc2)CC1)c1cnn(C(C)C)c1 (stereo unspecified) | 37.9
Cc1cccc(C(=O)N2CCN(CCC(C)C)CC2)n1 | 50.3
CCC(CNC(=O)c1c(C)nn(C)c1OC)Oc1ccccc1 (stereo unspecified) | 73.5
Cc1ccc(-n2nc(C)c3c(C)cc(OCC(=O)NC(C)C)nc32)cc1 | 2.55
Cc1nc(-c2ccc(S(=O)(=O)N3CCCCC3)cc2)co1 | 6.09
O=C(C1CCS(=O)(=O)CC1)N1CCC(Cc2ccc(F)cc2)CC1 | 57.3

SMILES | INHIBITION [%]
O=C(CCc1ccccc1Br)NS(=O)(=O)c1ccc2c(c1)OCCO2 | 25.6
O=C(c1cncs1)N1CCc2[nH]nc(Nc3ccccc3)c2C1 | 20.49
O=C(O)c1c(-c2ccoc2)ncc2c1CCN(C1CCOC1)C2 (stereo unspecified) | 21.6
Cn1ncc2c1CN(C(=O)Cc1ccccn1)CC2COCC1CC1 (stereo unspecified) | 64.9
Cc1ccn2cc(C(=O)N3CCCC(Cn4cc(CO)nn4)C3)nc2c1 (stereo unspecified) | 36.7
Cc1ccc(S(=O)(=O)N2CCCCC(N3CCN(C)CC3)C2)cc1F (stereo unspecified) | 71.3
Cn1ccc(C(=O)N2CCCC(Cc3cnc4ccccc4c3)C2)n1 (stereo unspecified) | -0.371
O=C(c1ccsc1)N1CCO[C@@H]2CN(Cc3cccs3)C[C@@H]2C1 | -2.46
COc1cccc2c(=O)n(C3CCCNC3)cnc12 (stereo unspecified) | 61
Cc1cc(C)n(CCC(=O)N2CCCC(n3nc(C)nc3C)C2)n1 (stereo unspecified) | 30.2
CN(CCOc1ccc(C#N)cc1)CC1CC1 | -24.7
CN(C)c1cc(CNC(=O)c2cc(F)ccc2F)ccn1 | -2.53
c1cnn(CCCO[C@@H]2CC[C@H]3[C@H]2OCCN3CC2CCOCC2)c1 | 26.3
CCN1CC2(CC1=O)CN(Cc1ccc(C)o1)CCN(C(=O)C(C)C)C2 (stereo unspecified) | 42.5
O=C(c1ccc(-n2ccnc2)cc1)N1CCCC(n2ccnc2)C1 (stereo unspecified) | 2.3
CCCn1cc2c(C(F)F)cc(SCC(=O)O)nc2n1 | 32.3
Fc1cccnc1OC[C@@]12CCO[C@@H]1CCN(CC1CCOCC1)C2 | -17.7
CC(C)(C)c1nc(CNC2CCN(S(C)(=O)=O)CC2)cs1 | 20.6
OC1(CN2CCC(Oc3cccnc3)CC2)CNCCOC1 (stereo unspecified) | -16.8
